Laboratory results published in PubChem BioAssay (EPA / NIEHS).
Records with an inconclusive call do not appear. Activity calls are given as the source filed them. Rule for the calls, unless noted: active = hit-call score of the fitted dose curve at least 0.9, where 1 is the maximum; inconclusive = response in the unintended direction; inactive = score below 0.9.

What was measured:
[1] = CCTE_Padilla_ZF_144hpf_TERATOSCORE: (Legacy) CCTE's 144 Hour Post-fertilization zebrafish Assay Teratoscore, Padilla Lab (AID 2283679; active = hit-call score of the fitted dose curve at least 0.9, where 1 is the maximum; inactive = score below 0.9;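 for AC50: zebrafish embryos with chorions exposed by immersion from 6-8 hpf to 5 dpf with daily renewal; teratogenicity score from eye scoring of death hatching and malformations at 144 hpf; higher score means more developmental defects relative to DMSO baseline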)
In short: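 Larvae scored by eye at 144 hpf for death, hatching and malformations after a day in clean Hanks'. Before that, daily-renewed exposure at 80 uM (0.4% DMSO, 26C) from roughly 6-8 hpf through 5 dpf, 4 embryos per chemical.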

[2] = read-out: Glyceraldehyde-3-phosphate dehydrogenase (Homo sapiens) (UniProt P04406); assay: CLD_GAPDH_6hr: CellzDirect (CLD) Gene Expression Assay for Baseline Control (Glyceraldehyde 3-phosphate dehydrogenase) at 6 hours (AID 2283681);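 note: active means increased signal relative to DMSO vehicle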
In short: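 GAPDH baseline-control readout from qNPA (S1 nuclease digestion, probe hybridization, chemiluminescence) in lysates of cultured human hepatocytes harvested 6 h post-dosing. Chemicals tested at multiple concentrations versus 0.2% DMSO vehicle; microscopy-based cytotoxicity flagged yes/no.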

[3] = read-out: ABC Transporter (ABCB1), ABCB1 (gene 5243); assay: CLD_ABCB1_24hr: CellzDirect (CLD) Gene Expression Assay for ABC Transporter (ABCB1) at 24 hours (AID 2283684)
In short: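 ABCB1 mRNA induction versus 0.2% DMSO vehicle was read by qNPA chemiluminescence at 24 h. Cultured human hepatocytes from two donor preparations received daily fresh dosing, and phase-contrast cytotoxicity calls were annotated alongside the data.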

[4] = read-out: Cytochrome P450 2C19 (Homo sapiens) (UniProt P33261); assay: CLD_CYP2C19_24hr: CellzDirect (CLD) Gene Expression Assay for xenobiotic metabolism (CYP2C19) at 24 hours (AID 2283687);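 note: activity means mRNA induction above DMSO vehicle baseline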
In short: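 CYP2C19 mRNA was quantified by qNPA chemiluminescence after 24 h of daily dosing of cultured human primary hepatocytes from two donors; vehicle was 0.2% DMSO, and increases over DMSO baseline were fitted.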

[5] = read-out: glucuronosyltransferase (UGT1A1), UGT1A1 (gene 54658); assay: CLD_UGT1A1_24hr: CellzDirect (CLD) Gene Expression Assay for glucuronosyltransferase (UGT1A1) at 24 hours (AID 2283696)
In short: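 UGT1A1 transcript induction was measured by quantitative nuclease protection assay (chemiluminescence) in human hepatocyte cultures 24 h after daily fresh dosing, with 0.2% DMSO as vehicle and baseline.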

[6] = read-out: Cytochrome P450 3A4 (Homo sapiens) (UniProt P08684); assay: CLD_CYP3A4_48hr: CellzDirect (CLD) Gene Expression Assay for xenobiotic metabolism (CYP3A4) at 48 hours (AID 2283698)
In short: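 CYP3A4 induction read by qNPA chemiluminescence after 48 h, with fresh dosing solutions on consecutive days, in cultured human hepatocytes (two donors). Vehicle 0.2% DMSO as baseline; microscopy-based cytotoxicity annotated yes/no alongside data.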

[7] = read-out: Cytochrome P450 2B6 (Homo sapiens) (UniProt P20813); assay: CLD_CYP2B6_24hr: CellzDirect (CLD) Gene Expression Assay for xenobiotic metabolism (CYP2B6) at 24 hours (AID 2283686)
In short: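 qNPA chemiluminescent measurement of mRNA at 24 hours in human primary hepatocyte cultures from two donor preparations, with daily fresh dosing and 0.2% DMSO vehicle as baseline. Morphology-based cytotoxicity flagged yes/no.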

[8] = read-out: Cytochrome P450 3A4 (Homo sapiens) (UniProt P08684); assay: CLD_CYP3A4_24hr: CellzDirect (CLD) Gene Expression Assay for xenobiotic metabolism (CYP3A4) at 24 hours (AID 2283689)
In short: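 CYP3A4 mRNA induction read by quantitative nuclease protection (chemiluminescence) 24 hr after dosing. Cultured human hepatocytes (two donor preparations) treated daily, vehicle 0.2% DMSO; phase-contrast morphology annotates cytotoxicity.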

[9] = read-out: Glyceraldehyde-3-phosphate dehydrogenase (Homo sapiens) (UniProt P04406); assay: CLD_GAPDH_24hr: CellzDirect (CLD) Gene Expression Assay for Baseline Control (Glyceraldehyde 3-phosphate dehydrogenase) at 24 hours (AID 2283692)
In short: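 GAPDH baseline-control readout: qNPA chemiluminescent mRNA signal in human primary hepatocytes harvested 24 h after daily dosing, normalised to 0.2% DMSO with positive fitting direction; cytotoxicity annotated by phase-contrast morphology.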

[10] = read-out: alkyl and aryl transferase (GSTA2), GSTA2 (gene 2939); assay: CLD_GSTA2_24hr: CellzDirect (CLD) Gene Expression Assay for alkyl and aryl transferase (GSTA2) at 24 hours (AID 2283693)
In short: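 GSTA2 transcript levels were quantified by quantitative nuclease protection assay in primary human hepatocytes 24 h after daily dosing with fresh solutions at multiple concentrations; 0.2% DMSO vehicle as baseline, cytotoxicity flagged morphologically.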

[11] = read-out: ABC Transporter (ABCB1), ABCB1 (gene 5243); assay: CLD_ABCB1_48hr: CellzDirect (CLD) Gene Expression Assay for ABC Transporter (ABCB1) at 48 hours (AID 2283695)
In short: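 ABCB1 mRNA was measured by quantitative nuclease protection assay (chemiluminescence) 48 h after dosing. Human hepatocyte cultures from two separate donors received fresh dosing solutions daily for two days, with 0.2% DMSO as vehicle. Positive-direction fit against DMSO.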

[12] = read-out: Cytochrome P450 2C19 (Homo sapiens) (UniProt P33261); assay: CLD_CYP2C19_48hr: CellzDirect (CLD) Gene Expression Assay for xenobiotic metabolism (CYP2C19) at 48 hours (AID 2283700);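 note: fitted upward so actives raise CYP2C19 mRNA above the 0.2% DMSO vehicle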
In short: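 CYP2C19 mRNA induction read by chemiluminescent quantitative nuclease protection assay after 48 h, with fresh compound added daily for two days to cultured human liver hepatocytes. Activity fitted upward against 0.2% DMSO vehicle.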

[13] = read-out: xenobiotic metabolism (CYP1A2), CYP1A2 (gene 1544); assay: CLD_CYP1A2_24hr: CellzDirect (CLD) Gene Expression Assay for xenobiotic metabolism (CYP1A2) at 24 hours (AID 2283683)
In short: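 CYP1A2 mRNA induction measured by quantitative nuclease protection (chemiluminescent) in human primary hepatocytes 24 h after multi-concentration chemical dosing with daily fresh solutions. DMSO (0.2%) baseline; positive-direction fitting; morphology-based cytotoxicity noted.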

[14] = read-out: Cytochrome P450 2C9 (Homo sapiens) (UniProt P11712); assay: CLD_CYP2C9_24hr: CellzDirect (CLD) Gene Expression Assay for xenobiotic metabolism (CYP2C9) at 24 hours (AID 2283688)
In short: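 Induction of CYP2C9 mRNA was quantified by quantitative nuclease protection assay (chemiluminescence), gain of signal versus 0.2% DMSO vehicle, 24 h after dosing. Human primary hepatocytes (two donors) received fresh chemical daily at multiple concentrations; morphology-based cytotoxicity flagged yes/no.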

[15] = read-out: organic anion transporter (SLCO1B1), SLCO1B1 (gene 10599); assay: CLD_SLCO1B1_24hr: CellzDirect (CLD) Gene Expression Assay for organic anion transporter (SLCO1B1) at 24 hours (AID 2283690)
In short: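 SLCO1B1 mRNA induction read at 24 h by quantitative nuclease protection assay (chemiluminescence), analyzed against DMSO baseline. Human hepatocyte cultures from separate donors received fresh dosing solutions daily; vehicle 0.2% DMSO; cytotoxicity flagged by phase-contrast morphology.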

[16] = read-out: sulfotransferase (SULT2A), SULT2A1 (gene 6822); assay: CLD_SULT2A_24hr: CellzDirect (CLD) Gene Expression Assay for sulfotransferase (SULT2A) at 24 hours (AID 2283694)
In short: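 mRNA is measured by qNPA: probe hybridisation, S1 nuclease digestion, chemiluminescence, in lysates from human primary hepatocytes harvested 24 h after daily dosing. Vehicle was 0.2% DMSO. Phase-contrast microscopy flagged cytotoxicity (yes/no).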

[17] = read-out: Cytochrome P450 3A4 (Homo sapiens) (UniProt P08684); assay: CLD_CYP3A4_6hr: CellzDirect (CLD) Gene Expression Assay for xenobiotic metabolism (CYP3A4) at 6 hours (AID 2283680)
In short: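 CYP3A4 mRNA induction, 6 h after dosing of cultured primary human hepatocytes from two donors, read by quantitative nuclease protection (qNPA, chemiluminescence). Vehicle 0.2% DMSO as baseline; morphology-based cytotoxicity annotated yes/no.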

[18] = read-out: Cytochrome P450 2B6 (Homo sapiens) (UniProt P20813); assay: CLD_CYP2B6_48hr: CellzDirect (CLD) Gene Expression Assay for xenobiotic metabolism (CYP2B6) at 48 hours (AID 2283699);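 note: actives raise transcript level above DMSO so potency reflects induction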
In short: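 CYP2B6 transcript induction, read by quantitative nuclease protection (S1 digestion, chemiluminescent detection) 48 h after dosing, is fitted upward against 0.2% DMSO. Cultured human liver primary cells, two donor preparations, received fresh chemical daily over multiple concentrations.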

[19] = read-out: Broad substrate specificity ATP-binding cassette transporter ABCG2 (Homo sapiens) (UniProt Q9UNQ0); assay: CLD_ABCG2_24hr: CellzDirect (CLD) Gene Expression Assay for ABC Transporter (ABCG2) at 24 hours (AID 2283685)
In short: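 ABCG2 mRNA induction, read as gain of chemiluminescent signal over 0.2% DMSO, was measured by quantitative nuclease protection at 24 h. Cultured human liver hepatocytes were given fresh dosing solutions of test chemicals at several concentrations each day.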

Sequence of Glyceraldehyde-3-phosphate dehydrogenase (Homo sapiens) (P04406 whole entry, looked up): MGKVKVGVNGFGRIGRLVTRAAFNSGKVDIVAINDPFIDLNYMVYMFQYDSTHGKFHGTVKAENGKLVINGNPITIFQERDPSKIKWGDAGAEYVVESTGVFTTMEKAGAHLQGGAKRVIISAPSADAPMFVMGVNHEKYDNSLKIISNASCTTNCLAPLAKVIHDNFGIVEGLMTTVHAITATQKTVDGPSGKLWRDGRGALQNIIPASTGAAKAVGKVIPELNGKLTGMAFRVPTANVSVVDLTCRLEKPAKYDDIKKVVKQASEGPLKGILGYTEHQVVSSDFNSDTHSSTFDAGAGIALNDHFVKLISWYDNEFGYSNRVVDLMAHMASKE
Sequence of Cytochrome P450 2C19 (Homo sapiens) (P33261 whole entry, looked up): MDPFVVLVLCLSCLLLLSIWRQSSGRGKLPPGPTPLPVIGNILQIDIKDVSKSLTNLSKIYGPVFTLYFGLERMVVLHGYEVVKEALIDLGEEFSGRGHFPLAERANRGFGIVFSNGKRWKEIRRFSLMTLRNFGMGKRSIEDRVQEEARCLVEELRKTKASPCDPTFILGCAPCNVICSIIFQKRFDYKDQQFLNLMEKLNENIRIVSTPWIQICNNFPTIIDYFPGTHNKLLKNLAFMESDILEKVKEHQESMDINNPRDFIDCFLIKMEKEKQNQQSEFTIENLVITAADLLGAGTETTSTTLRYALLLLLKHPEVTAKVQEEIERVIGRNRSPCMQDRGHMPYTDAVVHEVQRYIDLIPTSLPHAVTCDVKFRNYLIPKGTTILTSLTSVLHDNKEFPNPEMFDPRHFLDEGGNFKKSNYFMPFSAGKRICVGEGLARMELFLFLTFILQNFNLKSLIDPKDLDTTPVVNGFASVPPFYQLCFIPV
Sequence of Cytochrome P450 3A4 (Homo sapiens) (P08684 whole entry, looked up): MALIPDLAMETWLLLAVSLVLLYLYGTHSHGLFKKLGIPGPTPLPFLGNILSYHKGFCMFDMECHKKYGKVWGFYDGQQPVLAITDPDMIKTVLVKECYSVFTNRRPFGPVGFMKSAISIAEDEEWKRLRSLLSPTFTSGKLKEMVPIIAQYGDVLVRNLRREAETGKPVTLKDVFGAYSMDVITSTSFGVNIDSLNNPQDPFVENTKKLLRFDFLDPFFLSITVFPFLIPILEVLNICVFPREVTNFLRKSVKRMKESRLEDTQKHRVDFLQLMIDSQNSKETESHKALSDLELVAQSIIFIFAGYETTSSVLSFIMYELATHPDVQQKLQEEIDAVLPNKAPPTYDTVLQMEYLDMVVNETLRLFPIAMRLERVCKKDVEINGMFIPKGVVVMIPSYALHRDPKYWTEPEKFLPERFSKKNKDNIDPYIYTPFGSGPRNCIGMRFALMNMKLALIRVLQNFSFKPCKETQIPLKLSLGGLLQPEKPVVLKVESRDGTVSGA
Sequence of Broad substrate specificity ATP-binding cassette transporter ABCG2 (Homo sapiens) (Q9UNQ0 whole entry, looked up): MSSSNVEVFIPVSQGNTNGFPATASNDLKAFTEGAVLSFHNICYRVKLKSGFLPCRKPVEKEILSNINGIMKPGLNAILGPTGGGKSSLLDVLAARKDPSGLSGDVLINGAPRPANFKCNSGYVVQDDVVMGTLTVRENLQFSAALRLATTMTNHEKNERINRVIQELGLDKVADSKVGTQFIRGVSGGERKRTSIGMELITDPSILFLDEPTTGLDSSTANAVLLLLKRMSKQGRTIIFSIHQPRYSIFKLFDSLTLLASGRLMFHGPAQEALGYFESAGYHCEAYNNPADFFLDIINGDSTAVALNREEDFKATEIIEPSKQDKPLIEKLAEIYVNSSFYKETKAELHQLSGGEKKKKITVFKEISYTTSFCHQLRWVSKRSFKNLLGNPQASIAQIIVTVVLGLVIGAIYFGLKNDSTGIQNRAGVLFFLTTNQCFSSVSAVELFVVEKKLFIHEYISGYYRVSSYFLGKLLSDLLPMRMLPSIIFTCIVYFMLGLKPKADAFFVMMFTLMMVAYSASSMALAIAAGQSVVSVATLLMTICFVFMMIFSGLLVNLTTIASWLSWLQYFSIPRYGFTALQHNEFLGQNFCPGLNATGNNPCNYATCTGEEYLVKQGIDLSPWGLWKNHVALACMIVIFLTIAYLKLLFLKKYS

Compound: CCCCOCN(C(=O)CCl)c1c(CC)cccc1CC
- AC50 [1]: 5.42 µM (active)
- outcome [2]: inactive
- outcome [3]: inactive
- outcome [4]: inactive
- outcome [5]: inactive
- AC50 [6]: 3.57 µM (active)

Compound: C=C(C)CN(CC)c1c([N+](=O)[O-])cc(C(F)(F)F)cc1[N+](=O)[O-]
- outcome [1]: inactive
- outcome [2]: inactive
- outcome [7]: inactive
- outcome [4]: inactive
- AC50 [8]: 5.33 µM (active)
- outcome [9]: inactive
- outcome [10]: inactive
- outcome [11]: inactive
- AC50 [6]: 3.97 µM (active)
- outcome [12]: inactive

Compound: COP(=S)(OC)SCn1nnc2ccccc2c1=O
- AC50 [1]: 15.2 µM (active)
- outcome [2]: inactive
- AC50 [7]: 4.46 µM (active)
- AC50 [8]: 20 µM (active)
- outcome [11]: inactive
- AC50 [5]: 9.43 µM (active)
- AC50 [6]: 12.8 µM (active)

Compound: CCOc1cc(C(C)(C)C)ccc1C1COC(c2c(F)cccc2F)=N1 (stereo not given)
- AC50 [1]: 1.9 µM (active)
- outcome [2]: inactive
- AC50 [13]: 15.7 µM (active)
- AC50 [7]: 1.9 µM (active)
- outcome [14]: inactive
- AC50 [8]: 1.9 µM (active)
- outcome [5]: inactive
- AC50 [6]: 1.9 µM (active)

Compound: O=P(O)(O)CCCl
- outcome [1]: inactive
- outcome [2]: inactive
- outcome [13]: inactive
- outcome [4]: inactive
- outcome [9]: inactive
- outcome [5]: inactive

Compound: CN=C=S
- AC50 [1]: 2.93 µM (active)
- outcome [2]: inactive
- outcome [13]: inactive
- outcome [4]: inactive
- outcome [14]: inactive
- outcome [8]: inactive
- outcome [15]: inactive
- outcome [9]: inactive
- outcome [16]: inactive
- outcome [5]: inactive
- outcome [6]: inactive
- outcome [12]: inactive

Compound: COC(=O)N(C(=O)N1CO[C@@]2(C(=O)OC)Cc3cc(Cl)ccc3C2=N1)c1ccc(OC(F)(F)F)cc1
- AC50 [1]: 1.57 µM (active)
- AC50 [17]: 1.21 µM (active)
- outcome [2]: inactive
- outcome [5]: inactive
- AC50 [6]: 5.15 µM (active)

Compound: Nc1c(Cl)c(Cl)nc(C(=O)O)c1Cl
- outcome [1]: inactive
- outcome [2]: inactive
- outcome [7]: inactive
- outcome [4]: inactive
- outcome [5]: inactive
- outcome [6]: inactive
- outcome [18]: inactive
- outcome [12]: inactive

Compound: CC(C)Oc1cccc(NC(=O)c2ccccc2C(F)(F)F)c1
- AC50 [1]: 15.9 µM (active)
- outcome [2]: inactive
- outcome [19]: inactive
- outcome [4]: inactive
- outcome [15]: inactive
- outcome [16]: inactive
- outcome [5]: inactive
- outcome [12]: inactive

Compound: CC(C)NC(=O)N1CC(=O)N(c2cc(Cl)cc(Cl)c2)C1=O
- AC50 [1]: 74.4 µM (active)
- outcome [2]: inactive
- AC50 [13]: 15.7 µM (active)
- outcome [3]: inactive
- AC50 [7]: 10.4 µM (active)
- outcome [14]: inactive
- outcome [5]: inactive
- AC50 [6]: 13.5 µM (active)
- AC50 [18]: 3.92 µM (active)

Compound: CCOC(=O)C(C)OC(=O)c1cc(Oc2ccc(C(F)(F)F)cc2Cl)ccc1[N+](=O)[O-] (stereo not given)
- AC50 [1]: 0.19 µM (active)
- AC50 [17]: 4.03 µM (active)
- AC50 [8]: 3.19 µM (active)
- AC50 [5]: 2.46 µM (active)
- AC50 [6]: 5.01 µM (active)
- AC50 [18]: 20 µM (active)
- outcome [12]: inactive

Compound: COP(=S)(OC)Oc1ccc([N+](=O)[O-])c(C)c1
- AC50 [1]: 50 µM (active)
- outcome [2]: inactive
- AC50 [13]: 1.38 µM (active)
- outcome [3]: inactive
- outcome [15]: inactive
- outcome [9]: inactive
- outcome [5]: inactive
- AC50 [6]: 0.0472 µM (active)
- AC50 [18]: 2.67 µM (active)

Compound: CC(C)C1(C)N=C(c2ncccc2C(=O)O)NC1=O (stereo not given)
- outcome [1]: inactive
- outcome [2]: inactive
- outcome [19]: inactive
- outcome [4]: inactive
- outcome [9]: inactive
- outcome [16]: inactive
- outcome [5]: inactive
- outcome [6]: inactive
- outcome [12]: inactive

Compound: Clc1nc(Cl)nc(Nc2ccccc2Cl)n1
- AC50 [1]: 52 µM (active)
- outcome [2]: inactive
- outcome [13]: inactive
- outcome [8]: inactive
- outcome [15]: inactive
- outcome [9]: inactive
- outcome [6]: inactive
- outcome [12]: inactive

Compound: CC(C)(C)C(=O)C(Oc1ccc(Cl)cc1)n1cncn1 (stereo not given)
- AC50 [1]: 17.4 µM (active)
- outcome [2]: inactive
- outcome [4]: inactive
- AC50 [8]: 1.63 µM (active)
- outcome [16]: inactive
- outcome [11]: inactive
- outcome [5]: inactive
- AC50 [6]: 1.5 µM (active)
- AC50 [18]: 3.31 µM (active)
- outcome [12]: inactive

Compound: Cc1cnc(C2=NC(C)(C(C)C)C(=O)N2)c(C(=O)O)c1 (stereo not given)
- outcome [1]: inactive
- outcome [17]: inactive
- outcome [2]: inactive
- outcome [4]: inactive
- outcome [15]: inactive
- outcome [9]: inactive
- outcome [16]: inactive
- outcome [5]: inactive
